Values joined by “and” are separate entries in the source; they are usually repeats but may differ in a detail not shown here. Equal entries are not always repeated. Results filed as inconclusive are left out. A number with no mark means an inactive call. Active and inactive are the calls of the source. Calls follow the shape of the dose curve; as a rule, active = well fitted curve in either direction with a large enough effect; inconclusive = small, poorly fitted or top-dose-only effect; inactive = no such curve, though single readings can be large or run the other way.

The assay has as its target Lysosomal alpha-glucosidase (Homo sapiens) (UniProt P10253). Kind of assay: Confirmation of Inhibitors and Activators of Purified Human alpha-Glucosidase Using an Alternate Red Fluorescent Susbtrate. The following applies: purified enzyme, red fluorogenic substrate; series mostly up to 63.4 µM; activity change, negative = inhibition: at the top concentration. The method, boiled down:
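Concentration series tested against 4 nM purified human enzyme, pH 5.0 citrate buffer with Tween-20; 400 uM resorufin glycoside substrate, 20 min room temperature, NaOH/glycine stop. Fluorescence normalized to no-enzyme and full-activity controls; Hill-equation AC50.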
As for `O=Cc1ccc(N2CCN(S(=O)(=O)c3ccc4c(c3)CC(=O)N4)CC2)cc1`, the Potency is 4.11 µM [inhibitor] (active).
In the case of `CCCN1CNc2c(c(=O)[nH]c(=S)n2CCc2ccc(OC)cc2)C1`, the Potency was 6.31 µM (active).
As for `CC(=O)c1ccc(N2CCN(S(=O)(=O)c3ccc4c(c3)CC(=O)N4)CC2)cc1`, the Potency was 919 nM [inhibitor] (active) and 1.06 µM [inhibitor] (active) and 1.3 µM [inhibitor] (active).
On the same count and under the same terms, to `CCCN1CNc2c(c(=O)[nH]c(=S)n2CCc2ccc(Cl)cc2)C1` belongs 11.2 µM (active).
Turning to `COc1ccc(CCn2c(=S)[nH]c(=O)c3nccnc32)cc1OC`, the “activity change, negative = inhibition” value is -4.4%.
Consider `CCCN1CNc2c(c(=O)[nH]c(=S)n2CCc2ccc(OCC)c(OCC)c2)C1`, for which the Potency was 1.78 µM (active).
In the case of `CCCN1CNc2c(c(=O)[nH]c(=S)n2CCc2cccs2)C1`, the Potency is 7.94 µM (active).
The same measure, in the same setting: to `CCCN1CNc2c(c(=O)[nH]c(=S)n2CCc2cc(OC)cc(OC)c2)C1` belongs 0.708 µM (active).
For the compound `c1csc(-c2nc(NCC3CCCO3)c3ccccc3n2)c1` (stereo unspecified), the “activity change, negative = inhibition” value is -0.393% [at 32.7 µM].
With `CC(=O)Nc1ccc(S(=O)(=O)N2CCN(c3ccc(C(C)=O)cc3)CC2)cc1`, the “activity change, negative = inhibition” value was -7.47%.
`CCCN1CNc2c(c(=O)[nH]c(=S)n2CCc2ccc(OC)c(OC)c2)C1`: the Potency was 2 µM (active).
In the case of `CCCN1CNc2c(c(=O)[nH]c(=S)n2CCc2ccc(Cl)cc2Cl)C1`, the Potency is 1.26 µM (active).
Still for that read-out and setting: next, `CCCN1CNc2c(c(=O)[nH]c(=S)n2CCc2cc(C)cc(C)c2)C1`: 3.16 µM (active).
Turning to `COc1ccc(CCc2c[nH]c(=O)c3cncnc23)cc1OC`, the “activity change, negative = inhibition” value is 2.32%.
`CCCN1CNc2c(c(=O)[nH]c(=S)n2CCc2cc(Cl)cc(Cl)c2)C1`: the Potency is 2 µM (active).
On to `COc1ccc(CCn2c(=S)[nH]c(=O)c3[nH]cnc32)cc1OC`, for which the “activity change, negative = inhibition” value was 11.1%.
Still for that read-out and setting: next, `CC(=O)c1ccc(N2CCN(C(=O)c3ccc4c(c3)CCC(=O)N4)CC2)cc1`: -4.65%.
For the compound `CCCN1CNc2c(c(=O)[nH]c(=S)n2CCc2cccc(OC)c2)C1`, the Potency was 2.51 µM (active).
With `O=S(=O)(c1ccc(Cl)cc1)N1CCN(c2nc(-c3cccs3)nc3ccccc23)CC1`, the “activity change, negative = inhibition” value was -7.19%.
On the same count and under the same terms, next, `CC(=O)c1ccc(N2CCN(S(=O)(=O)c3ccc4c(c3)CCCN4C(C)=O)CC2)cc1`: -15.8%.
`CCCN1CNc2c(c(=O)[nH]c(=S)n2CCc2cccc(OC)c2OC)C1`: the Potency was 10 µM (active).
On the same count and under the same terms, next, `COc1ccc(N2CCN(S(=O)(=O)c3ccc4c(c3)CC(=O)N4)CC2)cc1`: 18.8 µM [inhibitor] (active).
For the compound `CC(=O)c1ccc(N2CCN(S(=O)(=O)c3ccc(N4CCCC4=O)cc3)CC2)cc1`, the “activity change, negative = inhibition” value is -2.38%.
On to `O=C1Cc2cc(S(=O)(=O)N3CCN(c4ccc(CO)cc4)CC3)ccc2N1`, for which the Potency is 13 µM [inhibitor] (active).
Take `COc1ccc(C#Cc2c[nH]c(=O)c3cncnc23)cc1OC`: the “activity change, negative = inhibition” value is -0.698%.
Take `COc1ccc(CCn2c3c(c(=O)[nH]c2=S)CN(C)CN3)cc1OC`: the Potency was 7.94 µM (active).

(Values after PubChem BioAssay AID2110 (National Center for Advancing Translational Sciences (NCATS), 2009).)
